Test results as given in PubChem BioAssay (Tox21).
Where “and” joins values, the source holds several entries; their conditions need not be identical. Equal values may be shown once. Inconclusive results are not listed. Calls of active or inactive are those of the source. Unless noted, calls follow the shape of the dose curve; as a rule, active = well fitted curve in the direction sought with a large enough effect in the repeat runs; inconclusive = weak or mixed curves; inactive = no such curve, though single readings can be large; an effect the other way counts as inactive or inconclusive.

Experiments:
[1] = qHTS assay for small molecules that induce genotoxicity in human embryonic kidney cells expressing luciferase-tagged ATAD5 (AID 651632); also: nearly all actives have a fitted effect of over 15% in size
Method in brief: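 Quantitative HTS in HEK293T expressing luciferase-tagged ATAD5, whose levels rise upon DNA damage. Exposure ran 16 hr at 37C and 5% CO2, with luminescence read 30 min after Amplite addition at room temperature.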

[2] = qHTS assay for small molecule agonists of the p53 signaling pathway - cell viability (AID 651633; calls by dose curve; also: nearly all actives have a fitted effect of over 30% in size; also: potency is read from the fitted curve at half-maximal effect)
Method in brief: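 p53RE-bla cells, seeded at 4,000 per well and rested 5 h at 37 C/5% CO2, received compounds in DMSO for 16 h at 37 C. CellTiter-Glo was then added, and luminescence was read after 30 min at room temperature to gauge cytotoxicity.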

[3] = qHTS assay for small molecules that induce genotoxicity in human embryonic kidney cells expressing luciferase-tagged ATAD5 - cell viability (AID 651634; calls by dose curve; also: nearly all actives have a fitted effect of over 25% in size; also: potency is read from the fitted curve at half-maximal effect)
Method in brief: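 After 15.5 hr incubation with compound at 37C, 5% CO2, HEK293T ATAD5-luciferase cells received CellTiter-Fluor reagent; fluorescence intensity was quantified following 30 min at 37C.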

[4] = qHTS assay for small molecule disruptors of the mitochondrial membrane potential - cell viability (AID 720634; calls by dose curve; also: nearly all actives have a fitted effect of over 20% in size; also: potency is read from the fitted curve at half-maximal effect)
Method in brief: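 ATP-based luminescent viability readout (CellTiter-Glo, 30 min, room temperature) in HepG2 cells multiplexed with the m-MPI membrane potential dye; compound exposure lasted 1 hr at 37 C.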

[5] = qHTS assay to test for compound auto fluorescence at 590 nm (red) in HepG2 cells (AID 720674)
Method in brief: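 Rose Bengal sodium served as the red fluorophore standard. HepG2 monolayers (overnight attachment, MEM with 10% FBS) were exposed to test compounds for 1 hr at 37 C and read at Ex 540/Em 590 nm.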

[6] = qHTS assay to test for compound auto fluorescence at 460 nm (blue) in HEK293 cells (AID 720678)
Method in brief: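 After cell attachment (4-5 hr, 37C), compounds were pinned onto HEK293 monolayers in 10% dialyzed FBS medium. The blue channel (405/460 nm) was read following overnight culture. Equivalency was calculated against triamterene.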

[7] = qHTS assay to test for compound auto fluorescence at 590 nm (red) in HEK293 cells (AID 720679)
Method in brief: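 Plates of HEK293 cells (10% dialyzed FBS) are treated with 23 nL compound or DMSO vehicle after a 4-5 hr attachment period, incubated overnight at 37C, and read for red fluorescence at 540/590nm.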

[8] = qHTS assay to test for compound auto fluorescence at 535 nm (green) in HEK293 cells (AID 720680)
[9] = qHTS assay to test for compound auto fluorescence at 460 nm (blue) in HEK293 cell free culture (AID 720681)
Method in brief: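 Test compounds were pinned into cell-free culture medium (DMEM with 10% FBS) and fluorescence was read directly at Ex/Em 405/460 nm. Signals were expressed as fluorescence equivalents of triamterene, with DMSO vehicle as control.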

[10] = qHTS assay to test for compound auto fluorescence at 535 nm (green) in HEK293 cell free culture (AID 720682)
Method in brief: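 Steps: dispense DMEM/10% FBS into empty wells; pin in compound or DMSO; measure fluorescence at 485/535 nm. Values are fluorescein equivalents.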

[11] = qHTS assay to test for compound auto fluorescence at 590 nm (red) in HEK293 cell free culture (AID 720683)
Method in brief: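 Tox21 10K library compounds were pinned into cell-free DMEM with 10% FBS and fluorescence was read at excitation 540 nm. Activity is expressed as Rose Bengal sodium equivalency.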

[12] = qHTS assay to test for compound auto fluorescence at 590 nm (red) in HepG2 cell free culture (AID 720684)
Method in brief: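 Ex 540 / Em 590 nm read of compound in cell-free MEM (10% FBS). Rose Bengal sodium reference.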

[13] = qHTS assay to test for compound auto fluorescence at 460 nm (blue) in HepG2 cell free culture (AID 720685)
Method in brief: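 Cell-free plates of MEM plus 10% FBS received 23 nL compound or DMSO vehicle; blue-channel (405/460 nm) intensity scored against triamterene as reference fluorophore.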

[14] = qHTS assay to test for compound auto fluorescence at 535 nm (green) in HepG2 cell free culture (AID 720686)
[15] = qHTS assay to test for compound auto fluorescence at 460 nm (blue) in HepG2 cells (AID 720687)
Method in brief: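 Cells (2,000/well in MEM with 10% FBS) attached overnight at 37 C, then were exposed to compound or DMSO for 1 hr at 37 C, 5% CO2. Fluorescence read at Ex/Em 405/460 nm, expressed as triamterene-equivalent signal.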

[16] = biological target: Glucocorticoid receptor (Homo sapiens) (UniProt P04150); assay: qHTS assay to identify small molecule agonists of the glucocorticoid receptor (GR) signaling pathway (AID 720691; active = well fitted activation curve with a large enough effect in the signal ratio in the repeat runs, not every such curve was filed as active; the % refers to the signal ratio); settings: GR-bla HeLa, beta-lactamase reporter ratio, 18 h; activation: at 62.4 µM (top of the series)
Method in brief: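 Cells: GR-bla HeLa, endogenous GR with stably integrated GRE-beta-lactamase reporter. Treatment 18 h, 37 C, compounds delivered in DMSO. Detection via LiveBLAzer B/G FRET substrate, 2 h RT, fluorescence intensity.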

[17] = biological target: Glucocorticoid receptor (Homo sapiens) (UniProt P04150); assay: qHTS assay to identify small molecule antagonists of the glucocorticoid receptor (GR) signaling pathway (AID 720692; active = well fitted inhibition curve with a large enough effect in the signal ratio in the repeat runs, not every such curve was filed as active; the % refers to the signal ratio)
Method in brief: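 Quantitative HTS in antagonist format: HeLa cells expressing endogenous GR and a stably integrated GRE-bla reporter, stimulated with 5 nM dexamethasone (final) alongside test compounds for 18 h.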

[18] = qHTS assay for small molecule disruptors of the mitochondrial membrane potential (AID 720635); also: potency is read from the fitted curve at half-maximal effect
Method in brief: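 HepG2 cells (2,000/well) attached overnight at 37C, then took compound for 1 hr at 37C, 5% CO2. Mito-MPS dye was added for 30 min; fluorescence was read at 490/535 nm (monomers) and 540/590 nm (aggregates).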

[19] = qHTS assay to test for compound auto fluorescence at 535 nm (green) in HepG2 cells (AID 720675)

Measured: Potency

Sequence of Glucocorticoid receptor (Homo sapiens) (P04150 whole entry, looked up): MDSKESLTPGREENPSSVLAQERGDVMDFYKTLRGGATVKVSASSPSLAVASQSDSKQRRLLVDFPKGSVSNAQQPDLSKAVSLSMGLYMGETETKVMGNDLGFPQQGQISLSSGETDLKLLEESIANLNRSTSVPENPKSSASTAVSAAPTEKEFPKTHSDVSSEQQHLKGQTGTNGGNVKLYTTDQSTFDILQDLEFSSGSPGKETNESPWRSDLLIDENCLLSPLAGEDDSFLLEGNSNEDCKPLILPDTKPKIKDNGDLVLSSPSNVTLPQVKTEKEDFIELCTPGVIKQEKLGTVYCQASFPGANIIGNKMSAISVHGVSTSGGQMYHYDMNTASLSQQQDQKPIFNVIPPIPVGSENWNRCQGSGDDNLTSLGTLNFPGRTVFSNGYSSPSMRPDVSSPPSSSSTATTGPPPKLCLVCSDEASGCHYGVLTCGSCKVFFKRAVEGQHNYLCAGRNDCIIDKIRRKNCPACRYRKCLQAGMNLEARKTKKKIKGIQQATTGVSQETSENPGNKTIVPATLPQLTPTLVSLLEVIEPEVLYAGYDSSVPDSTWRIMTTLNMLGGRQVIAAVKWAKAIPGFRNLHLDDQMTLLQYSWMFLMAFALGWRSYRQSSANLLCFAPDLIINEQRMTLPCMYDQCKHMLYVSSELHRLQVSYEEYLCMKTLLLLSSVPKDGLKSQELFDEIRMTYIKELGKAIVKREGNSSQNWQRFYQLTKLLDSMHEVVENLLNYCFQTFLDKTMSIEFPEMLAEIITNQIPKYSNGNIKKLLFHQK

CCCCCCCCCCCCCOP(=O)(O)O
active: [2] 48.6 µM
not listed: [18] | [19]
inactive: all other assays above

CCCN(CCc1cccs1)[C@H]1CCc2c(O)cccc2C1
active: [18] 24.8 µM
not listed: [9]
inactive: all other assays above

C[Si](C)(C)Cl
not listed: [6] | [9] | [10] | [18]
inactive: all other assays above

c1ccc(Nc2cccc3ccccc23)cc1
active: [4] 54.5 µM | [18] 43.8 µM and 43.3 µM
not listed: [9] | [17] | [19]
inactive: all other assays above

Oc1ccc(-c2ccccc2)c(Cl)c1
active: [2] 61.1 µM | [18] 8.63 µM
not listed: [4] | [6] | [10]
inactive: all other assays above

C=C1C(C)(C)[C@@]2(Cl)C(Cl)[C@]1(Cl)C(Cl)(Cl)C2(Cl)Cl (some centres not stated)
active: [2] 67.3 µM | [18] 12 µM
not listed: [8] | [16] | [17] | [19]
inactive: all other assays above

Cc1ccc2ccc3cccc4ccc1c2c34
active: [18] 38.5 µM
not listed: [6] | [17]
inactive: all other assays above

CN(Cc1cc(Br)cc(Br)c1N)C1CCCCC1
active: [2] 29.8 µM | [18] 26.6 µM
not listed: [4] | [9]
inactive: all other assays above

O=C1NCN(c2ccccc2)C12CCN(CCCC(c1ccc(F)cc1)c1ccc(F)cc1)CC2
active: [2] 26.6 µM | [3] 26.6 µM | [4] 21.1 µM | [18] 19.7 µM
not listed: [16] | [17] | [19]
inactive: all other assays above

c1ccc(Sc2ccccc2)cc1
not listed: [16] | [17] | [18]
inactive: all other assays above

CCN(CC)CCOC(=O)C1(C2CCCCC2)CCCCC1
not listed: [18] | [19]
inactive: all other assays above

CCO[Si](CCCSSSSCCC[Si](OCC)(OCC)OCC)(OCC)OCC
not listed: [18] | [19]
inactive: all other assays above

CCCCCCCC/C=C/CCCOC(C)=O
not listed: [10] | [17] | [18] | [19]
inactive: all other assays above
